Source: PubChem BioAssay
Bm FixLJ act – activators of Burkholderia fixLJ two-component system, primary screen, B. multivorans, GFP reporter. z-score (no concentration beside the values). B. multivorans fixK-promoter GFP reporter, 18 h; active compounds read high. actives 0.3% (n = 29,000);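 active means replicate mean overnight rise in green fluorescent reporter signal, 3 or more SD over negative controls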
An asterisk follows results filed as active. This excerpt belongs to a sample that is enriched for hits.

SMILES	Bm FixLJ act
COc1cccc(-n2c(/C=C\c3ccc(Cl)cc3)nc3ccccc3c2=O)c1	0.01
CC(=O)C1(c2ccccc2)CCN(C(=O)c2c[nH]c(=O)cn2)CC1	-0.79
CCN1CCC(N2CC3c4ccccc4OC[C@]3(C(=O)O)C2)CC1 (some centres not stated)	1.3
Cc1ccccc1-n1c(/C=C/c2c(C)[nH]c3ccccc23)nc2ccccc2c1=O	-0.55
Cc1ccccc1-n1c(/C=C/c2ccc(N(C)C)cc2)nc2ccccc2c1=O	21*
